Measured values reported in PubChem BioAssay AID1159580 (chemical genetic matrix, 2015).
Screen size: about 5,500 compounds; about 2,000 (36%) were called active. Another 18% or so got no clear call; they are omitted. Cut-off read from the data, not from the text of the source: active = normalized growth mostly below about 0.91 (no sharp cut-off); inconclusive = no clear call, values can overlap the other calls; inactive = mostly above about 0.92. The list shows a part of the results.

Assay: chemical genetic growth profiling, strain panel (AID 1159580);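 note: tested at 20 µM; growth read once vehicle control cultures reached saturation at 30 °C; 1 = growth at the plate median or of vehicle wells; lower values mean less growth of the strain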
Conditions: growth OD
[1] = S. cerevisiae deletion strains, locus YAL013W, strain DEP1, active compounds read low
[2] = S. cerevisiae deletion strains, locus YBR021W, strain FUR4, active compounds read low
[3] = S. cerevisiae deletion strains, locus YBR229C, strain ROT2, active compounds read low
[4] = S. cerevisiae deletion strains, locus YCL029C, strain bik1, active compounds read low
[5] = S. cerevisiae deletion strains, locus YDL035C, strain GPR1, active compounds read low
[6] = S. cerevisiae deletion strains, locus YDL074C, strain BRE1, active compounds read low
[7] = S. cerevisiae deletion strains, locus YDL101C, strain DUN1, active compounds read low
[8] = S. cerevisiae deletion strains, locus YDL185W, strain tfp1, active compounds read low
[9] = S. cerevisiae deletion strains, locus YDL192W, strain arf1, active compounds read low
[10] = S. cerevisiae deletion strains, locus YDR101C, strain arx1, active compounds read low
[11] = S. cerevisiae deletion strains, locus YDR162C, strain NBP2, active compounds read low
[12] = S. cerevisiae deletion strains, locus YDR318W, strain mcm21, active compounds read low
[13] = S. cerevisiae deletion strains, locus YDR388W, active compounds read low
[14] = S. cerevisiae deletion strains, locus YDR502C, strain sam2, active compounds read low
[15] = S. cerevisiae deletion strains, locus YEL061C, strain CIN8, active compounds read low
[16] = S. cerevisiae deletion strains, locus YER110C, active compounds read low
[17] = S. cerevisiae deletion strains, locus YER155C, strain BEM2, active compounds read low
[18] = S. cerevisiae deletion strains, locus YER167W, strain BCK2, active compounds read low
[19] = S. cerevisiae deletion strains, locus YGL078C, strain dbp3, active compounds read low
[20] = S. cerevisiae deletion strains, locus YGL086W, strain mad1, active compounds read low
[21] = S. cerevisiae deletion strains, locus YGL248W, strain PDE1, active compounds read low
[22] = S. cerevisiae deletion strains, locus YGR135W, strain pre9, active compounds read low
[23] = S. cerevisiae deletion strains, locus YGR252W, strain gcn5, active compounds read low
[24] = S. cerevisiae deletion strains, locus YHR030C, strain SLT2, active compounds read low
[25] = S. cerevisiae deletion strains, locus YHR079C, strain IRE1 (second series), active compounds read low
[26] = S. cerevisiae deletion strains, locus YHR094C, strain hxt1, active compounds read low
[27] = S. cerevisiae deletion strains, locus YHR129C, strain ARP1, active compounds read low
[28] = S. cerevisiae deletion strains, locus YHR200W, strain rpn10, active compounds read low
[29] = S. cerevisiae deletion strains, locus YIL066C, strain RNR3, active compounds read low
[30] = S. cerevisiae deletion strains, locus YIL073C, strain SPO22, active compounds read low
[31] = S. cerevisiae deletion strains, locus YIL125W, strain kgd1, active compounds read low
[32] = S. cerevisiae deletion strains, locus YIR030C, strain dcg1, active compounds read low
[33] = S. cerevisiae deletion strains, locus YJL095W, strain BCK1, active compounds read low
[34] = S. cerevisiae deletion strains, locus YJL134W, strain LCB3, active compounds read low
[35] = S. cerevisiae deletion strains, locus YJL168C, strain set2, active compounds read low
[36] = S. cerevisiae deletion strains, locus YJL187C, strain SWE1 (second series), active compounds read low
[37] = S. cerevisiae deletion strains, locus YJR043C, strain POL32, active compounds read low
[38] = S. cerevisiae deletion strains, locus YKL009W, strain mrt4, active compounds read low
[39] = S. cerevisiae deletion strains, locus YKL068W, active compounds read low
[40] = S. cerevisiae deletion strains, locus YKL085W, strain MDH1 (second series), active compounds read low
[41] = S. cerevisiae deletion strains, locus YKL085W, strain MDH1, active compounds read low
[42] = S. cerevisiae deletion strains, locus YKL190W, strain CNB1, active compounds read low
[43] = S. cerevisiae deletion strains, locus YKR001C, strain vps1, active compounds read low
[44] = S. cerevisiae deletion strains, locus YLR039C, strain RIC1, active compounds read low
[45] = S. cerevisiae deletion strains, locus YLR058C, strain SHM2, active compounds read low
[46] = S. cerevisiae deletion strains, locus YLR102C, strain apc9, active compounds read low
[47] = S. cerevisiae deletion strains, locus YLR262C, strain YPT6, active compounds read low
[48] = S. cerevisiae deletion strains, locus YLR268W, strain sec22, active compounds read low
[49] = S. cerevisiae deletion strains, locus YLR330W, strain CHS5, active compounds read low
[50] = S. cerevisiae deletion strains, locus YLR342W, strain FKS1 (second series), active compounds read low
[51] = S. cerevisiae deletion strains, locus YLR371W, strain rom2, active compounds read low
[52] = S. cerevisiae deletion strains, locus YLR418C, strain cdc73, active compounds read low
[53] = S. cerevisiae deletion strains, locus YML016C, strain PPZ1, active compounds read low
[54] = S. cerevisiae deletion strains, locus YML032C, strain rad52, active compounds read low
[55] = S. cerevisiae deletion strains, locus YML124C, strain tub3, active compounds read low
[56] = S. cerevisiae deletion strains, locus YMR078C, strain ctf18, active compounds read low
[57] = S. cerevisiae deletion strains, locus YMR223W, strain ubp8, active compounds read low
[58] = S. cerevisiae deletion strains, locus YMR307W, strain GAS1, active compounds read low
[59] = S. cerevisiae deletion strains, locus YNL067W, strain RPL9B, active compounds read low
[60] = S. cerevisiae deletion strains, locus YNL153C, strain GIM3, active compounds read low
[61] = S. cerevisiae deletion strains, locus YNL233W, strain BNI4, active compounds read low
[62] = S. cerevisiae deletion strains, locus YNL250W, strain rad50, active compounds read low
[63] = S. cerevisiae deletion strains, locus YNL271C, strain bni1, active compounds read low
[64] = S. cerevisiae deletion strains, locus YNL298W, strain CLA4, active compounds read low
[65] = S. cerevisiae deletion strains, locus YNL307C, strain MCK1, active compounds read low
[66] = S. cerevisiae deletion strains, locus YNL322C, strain KRE1, active compounds read low
[67] = S. cerevisiae deletion strains, locus YNR052C, strain pop2, active compounds read low
[68] = S. cerevisiae deletion strains, locus YOL012C, strain htz1
[69] = S. cerevisiae deletion strains, locus YOL147C, strain pex11, active compounds read low
[70] = S. cerevisiae deletion strains, locus YOR061W, strain CKA2, active compounds read low
[71] = S. cerevisiae deletion strains, locus YOR069W, strain VPS5, active compounds read low
[72] = S. cerevisiae deletion strains, locus YOR136W, strain idh2, active compounds read low
[73] = S. cerevisiae deletion strains, locus YOR144C, strain elg1, active compounds read low
[74] = S. cerevisiae deletion strains, locus YOR184W, strain ser1, active compounds read low
[75] = S. cerevisiae deletion strains, locus YOR316C, strain cot1, active compounds read low
[76] = S. cerevisiae deletion strains, locus YPL055C, strain LGE1, active compounds read low
[77] = S. cerevisiae deletion strains, locus YPR119W, strain clb2, active compounds read low
[78] = S. cerevisiae deletion strains, locus YPR141C, strain kar3, active compounds read low
[79] = S. cerevisiae deletion strains, locus YPR163C, strain tif3, active compounds read low
[80] = S. cerevisiae deletion strains, locus YPR167C, strain met16, active compounds read low
[81] = S. cerevisiae deletion strains, strain wtn01, active compounds read low
[82] = S. cerevisiae deletion strains, locus YMR263W, strain SAP30, active compounds read low
[83] = S. cerevisiae deletion strains, locus YPL241C, strain CIN2, active compounds read low

Measured: normalized growth

CC(C)CCCC(C)[C@H]1CCC2C3CC[C@@H]4C[C@H](O)CC[C@]4(C)C3CC[C@@]21C (stereo partly drawn)
inactive: [1] 1.04 | [2] 0.992 | [3] 1 | [4] 1.02 | [5] 1.02 | [6] 1.01 | [7] 1.01 | [8] 1.02 | [9] 1 | [10] 0.991 | [11] 1.03 | [12] 1.01 | [13] 1 | [14] 0.999 | [15] 1 | [16] 1.01 | [17] 1 | [18] 1.02 | [19] 1 | [20] 1 | [21] 1.01 | [22] 1.01 | [23] 0.985 | [24] 1.01 | [25] 0.997 | [26] 1.01 | [27] 1 | [28] 1 | [29] 1.03 | [30] 1.03 | [31] 0.999 | [32] 1 | [33] 1.01 | [34] 1.01 | [35] 0.994 | [36] 1.01 | [37] 1.01 | S. cerevisiae deletion strains, locus YJR075W, strain HOC1, active compounds read low 1 | [38] 1.02 | [39] 1 | [40] 1.01 | [41] 1.01 | [42] 1.01 | [43] 0.998 | [44] 1.06 | [45] 1 | [46] 1 | [47] 1.06 | [48] 0.999 | [49] 1.01 | [50] 1.01 | [51] 1.02 | [52] 0.978 | [53] 1.01 | [54] 1 | [55] 1 | [56] 1 | [57] 1.01 | [58] 1.07 | [59] 1.01 | [60] 1.01 | [61] 1.01 | [62] 1 | [63] 1.01 | [64] 1 | [65] 1.01 | [66] 1.01 | [67] 0.999 | S. cerevisiae deletion strains, locus YOL006C, strain TOP1, active compounds read low 1.04 | [68] 0.869 | [69] 0.991 | [70] 1.01 | [71] 1.01 | [72] 0.994 | [73] 0.987 | [74] 0.989 | [75] 1 | [76] 1.01 | [77] 1 | [78] 1.02 | [79] 1.01 | [80] 1 | [81] 1

CC(C)CCCC(C)C1CCC2C3CC[C@H]4C[C@H](O)CC[C@]4(C)C3CC[C@]12C (stereo partly drawn)
inactive: [24] 0.98 | S. cerevisiae deletion strains, locus YHR079C, strain IRE1, active compounds read low 0.985 | [33] 0.992 | S. cerevisiae deletion strains, locus YJR066W, strain TOR1, active compounds read low 0.919 | S. cerevisiae deletion strains, locus YLR113W, strain HOG1, active compounds read low 0.985 | S. cerevisiae deletion strains, locus YNL183C, strain NPR1, active compounds read low 0.916 | S. cerevisiae deletion strains, locus YOR231W, strain MKK1, active compounds read low 0.991 | S. cerevisiae deletion strains, locus YPL256C, strain CLN2, active compounds read low 0.981

CC(C)CCCC(C)C1CCC2C3CC[C@H]4C[C@@H](O)CC[C@]4(C)C3CC[C@]12C (stereo partly drawn)
inactive: [1] 1 | [2] 1 | [3] 1.01 | [4] 1.03 | [5] 1 | [6] 1.02 | [7] 1.01 | [8] 1.01 | [9] 1.01 | [10] 1.04 | [11] 0.987 | [12] 0.984 | [13] 0.997 | [14] 1.03 | [15] 0.995 | [16] 1 | [17] 0.997 | [18] 0.997 | [19] 1.02 | [20] 1.03 | [21] 1 | [22] 0.99 | S. cerevisiae deletion strains, locus YGR229C, strain SMI1, active compounds read low 1 | [23] 0.96 | [24] 0.996 | [25] 0.995 | [26] 0.995 | [27] 1.01 | [28] 1.01 | [29] 1 | [30] 1.02 | [31] 1.01 | [32] 1 | [33] 0.997 | [34] 1.01 | [35] 1 | [36] 1.01 | [37] 0.988 | [38] 0.997 | [39] 0.999 | [40] 0.994 | [41] 0.994 | [42] 0.994 | [43] 1.01 | [44] 1.05 | [45] 0.987 | [46] 1.01 | [47] 1.08 | [48] 1.04 | [49] 0.989 | [50] 1.01 | [51] 1 | [52] 1.01 | [53] 1.01 | [54] 0.975 | [55] 0.996 | [56] 1 | [57] 0.989 | [82] 0.999 | [58] 1.06 | [59] 1.01 | S. cerevisiae deletion strains, locus YNL128W, strain TEP1, active compounds read low 0.972 | [61] 1.01 | [62] 0.997 | [63] 1.01 | [64] 1 | [65] 1.01 | [66] 0.998 | [67] 0.996 | [68] 1.64 | [69] 1 | [70] 0.997 | [71] 1 | [72] 1.01 | [73] 1 | [74] 1.03 | [75] 1 | [76] 0.992 | [83] 0.99 | [77] 0.998 | [78] 1 | [79] 1 | [80] 0.994 | [81] 1.04 | S. cerevisiae strains, strain wild type, active compounds read low 0.976

NCC(O)(CS(=O)(=O)O)c1ccc(Cl)cc1 (stereo not drawn)
inactive: S. cerevisiae deletion strains, locus YAL040C, strain CLN3, active compounds read low 1.07 | S. cerevisiae deletion strains, locus YCL061C, strain MRC1 (second series), active compounds read low 0.995 | S. cerevisiae deletion strains, locus YDR150W, strain NUM1, active compounds read low 1.02 | S. cerevisiae deletion strains, locus YER002W, strain NOP16, active compounds read low 1.02 | S. cerevisiae deletion strains, locus YGR078C, strain PAC10, active compounds read low 0.99 | [82] 1 | [60] 1 | S. cerevisiae deletion strains, locus YNL175C, strain NOP13, active compounds read low 0.979 | S. cerevisiae deletion strains, locus YNL197C, strain WHI3, active compounds read low 0.98 | S. cerevisiae deletion strains, locus YNL224C, strain SQS1, active compounds read low 1.01 | S. cerevisiae deletion strains, locus YOR083W, strain WHI5 (second series), active compounds read low 1 | [83] 1
